Data published in PubChem BioAssay (Tox21).
Several values for one entry are separate records, joined by “and”; a condition that tells them apart may be missing. Identical values can stand only once. Records with an inconclusive call do not appear. Entries that show only a call come without a potency. Where a structure was tested more than once in an assay, its records may differ in their call. Activity calls are given as the source filed them. Unless noted, calls follow the shape of the dose curve; as a rule, active = well fitted curve in the direction sought with a large enough effect in the repeat runs; inconclusive = weak or mixed curves; inactive = no such curve, though single readings can be large; an effect the other way counts as inactive or inconclusive.

Tests used:
[1] = qHTS assay to identify small molecule agonists of the hypoxia (HIF-1) signaling pathway - cell viability counter screen (AID 1224844; calls by dose curve; also: nearly all actives have a fitted effect of over 50% in size)
Method in brief: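 HRE-bla ME-180; 0.5% dFBS; cpd 17 h, 37C, 5% CO2; CellTiter-Glo lum., 30 min RT, post-FRET read, same wells.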

[2] = qHTS assay to identify small molecule agonists of H2AX (AID 1224845; active = well fitted activation curve with a large enough effect in the signal ratio in the repeat runs, not every such curve was filed as active; the % refers to the signal ratio; also: potency is read from the fitted curve at half-maximal effect)
Method in brief: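 Wild-type CHO-K1 cells, plated overnight, exposed 3hr at 37C to 15 concentrations (0.76% DMSO final). Lysed, then HTRF anti-pH2AX (S139) cryptate and anti-H2AX-d2 antibodies, 24 hr room temperature; 665/620 nm emission read.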

[3] = qHTS RealTime-Glo MT Cell Viability Assay in HepG2 cells - 24 hour (AID 1224867); also: nearly all actives have a fitted effect of over 50% in size
Method in brief: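 Cells + NanoLuc/prosubstrate dispensed (600 cells/well) → 5 h at 37 C/5% CO2 → compounds in DMSO transferred → 40 h incubation at 37 C, luminescence read at 0, 8, 16, 24, 32, 40 h.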

[4] = A CellTox Green Cytotoxicity Assay to monitor cytotoxicity in HEK293 cells - 0 hour (AID 1224869); also: nearly all actives have a fitted effect of over 50% in size
Method in brief: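 Tox21 screen in HEK293: membrane-impermeant cyanine dye fluoresces on binding dead-cell DNA; compound pinned 5 h post-seeding, plates held at 37 C, signal read repeatedly through 40 h.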

[5] = qHTS RealTime-Glo MT Cell Viability Assay in HepG2 cells - 40 hour (AID 1224870); also: nearly all actives have a fitted effect of over 50% in size; also: potency is read from the fitted curve at half-maximal effect
Method in brief: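 HepG2 cells (600/well) mixed with RealTime-Glo MT reagent, settled 5 h at 37 C/5% CO2 before compound addition. Nonlytic NanoLuc luminescence from viable-cell prosubstrate reduction read repeatedly during 40 h treatment at 37 C.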

[6] = qHTS assay to identify small molecule agonists of H2AX - cell viability counter screen (AID 1224847; calls by dose curve; also: nearly all actives have a fitted effect of over 30% in size; also: potency is read from the fitted curve at half-maximal effect; as to activity change, negative = cytotoxicity: top concentration of the series differs between compounds)
Method in brief: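 CHO-K1 wt, 1000 cells/well, o/n 37C; cpds 15 conc, 3 h 37C, 0.76% DMSO; CellTiter-Glo, 30 min RT, luminescence.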

[7] = qHTS RealTime-Glo MT Cell Viability Assay in HEK293 cells - 32 hour (AID 1224868); also: nearly all actives have a fitted effect of over 50% in size; also: potency is read from the fitted curve at half-maximal effect; as to activity change, negative = cytotoxic: top concentration of the series differs between compounds
Method in brief: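 Tox21 10K qHTS, HEK293, 600 cells/well, RealTime-Glo reagent co-dispensed with cells; 5 h preincubation, compound by pintool, 37 C, luminescence at 0–40 h.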

[8] = qHTS assay to identify small molecule antagonists of the estrogen related receptor (ERR) signaling pathway from Tox21 library (AID 1224848); also: nearly all actives have a fitted effect of over 50% in size; also: potency is read from the fitted curve at half-maximal effect
Method in brief: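 Quantitative high-throughput format: ERR reporter cells (2,000/well) pre-incubated 6 h, treated 18 h at 37 C with compounds in DMSO alongside positive and negative controls, then read by ONE-Glo luminescence.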

[9] = qHTS assay to identify small molecule agonists of the estrogen related receptor (ERR) signaling pathway from Tox21 library (AID 1224849; calls by dose curve; also: nearly all actives have a fitted effect of over 15% in size); conditions: ERR reporter cell line, ONE-Glo luciferase, 18 h
Method in brief: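 Tox21 compounds tested for ERR agonism in an NTP reporter cell line: 18 h treatment at 37 C, then ONE-Glo luminescence.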

[10] = qHTS assay to identify small molecule agonists of the hypoxia (HIF-1) signaling pathway (AID 1224846; active = well fitted activation curve with a large enough effect in the signal ratio in the repeat runs, not every such curve was filed as active; the % refers to the signal ratio)
Method in brief: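 Reporter induction in HRE-bla ME-180 cells is taken as agonism: cells sit 5 hrs after plating, receive compounds or DMSO only, incubate 17 hrs at 37C under 5% CO2, and are loaded with CCF4-AM for beta-lactamase FRET measurement.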

[11] = at 92.4 µM (top of the series) unless noted

In the case of `CCOC(=O)[C@]1(c2ccccc2)Oc2ccccc2[C@@H]1N`, the Potency [1] is reported as “inactive”, the Potency [2] is reported as “inactive” and the Potency [3] is reported as “inactive”. For the same compound, the Potency [4] was “inactive” and the Potency [5] was “inactive”.

In the case of `CCOP(=S)(OCC)Oc1nc(Cl)c(Cl)cc1Cl`, the Potency [1] is reported as “inactive”, the Potency [6] is reported as 56.8 µM (active) and the Potency [3] is reported as “inactive”. The Potency [7] was 21.9 µM (active) and inactive, the Potency [4] was “inactive” and the Potency [5] was “inactive”.

With `CCO[C@H]1O[C@@H]2OC3(C)CC[C@H]4[C@H](C)CC[C@@H]([C@H]1C)[C@@]24OO3` the Potency [1] was “inactive”, the Potency [6] was “inactive” and the Potency [8] was 0.531 µM (active). The activity change, positive = activation [9, 11] was -53.8% [at 42.5 µM] (inactive), the Potency [7] was “inactive” and the Potency [4] was “inactive”.

In the case of `CCOP(=S)(OCC)SCn1nnc2ccccc2c1=O`, the Potency [1] is reported as “inactive”, the outcome [10] is reported as “inactive” and the Potency [8] is reported as 27.3 µM (active). The activity change, positive = activation [9, 11] was -48.2% (inactive), the Potency [3] was “inactive” and the Potency [7] was 21.9 µM (active). For the same compound, the Potency [4] was “inactive”.

For `CCC(COC(=O)c1cc(OC)c(OC)c(OC)c1)(c1ccccc1)N(C)C` (stereo not given), the Potency [1] was “inactive”, the Potency [3] was “inactive” and the Potency [4] was “inactive”.

With `CN1[C@@H]2CC[C@H]1CC(OC(=O)c1cc(Cl)cc(Cl)c1)C2` (stereo not given in full) the Potency [1] was “inactive”, the Potency [2] was “inactive” and the Potency [6] was “inactive”. The Potency [4] was “inactive” and the Potency [5] was “inactive”.

With `O=C(Nc1ccccc1)Nc1ccnc(Cl)c1` the Potency [1] was “inactive”, the Potency [2] was “inactive” and the Potency [8] was 24.3 µM (active). The activity change, positive = activation [9, 11] was -55.6% (inactive), the Potency [3] was “inactive” and the Potency [7] was 19.5 µM (active). For the same compound, the Potency [4] was “inactive”.

In the case of `BrCC(Br)C1CCC(Br)C(Br)C1` (stereo not given), the Potency [1] is reported as “inactive”, the Potency [2] is reported as “inactive” and the Potency [3] is reported as “inactive”. The Potency [4] was “inactive” and the Potency [5] was “inactive”.

With `O=S(=O)(O)C(F)(F)C(F)(F)C(F)(F)C(F)(F)F` the Potency [1] was “inactive”, the Potency [2] was “inactive” and the Potency [3] was “inactive”. The Potency [4] was “inactive”.

With `CC(c1ccc(O)cc1)(c1ccc(O)cc1)c1ccc(O)cc1` the Potency [1] was “inactive”, the Potency [8] was 54.5 µM (active) and the activity change, positive = activation [9, 11] was -42.4% (inactive). The Potency [3] was “inactive”, the Potency [7] was 54.9 µM (active) and the Potency [4] was “inactive”. The Potency [5] was “inactive”.

With `COC(C)(C)CCC[C@H](C)C/C=C/C(C)=C/C(=O)OC(C)C` the Potency [1] was “inactive”, the outcome [10] was “inactive” and the Potency [6] was “inactive”. For the same compound, the activity change, positive = activation [9, 11] was -23.3% (inactive), the Potency [3] was “inactive” and the Potency [7] was “inactive”. For the same compound, the Potency [4] was “inactive”.

For `CC(C)(C)C(O)C(Oc1ccc(Cl)cc1)n1cncn1` (stereo not given), the Potency [2] was “inactive”, the outcome [10] was “inactive” and the Potency [6] was “inactive”. For the same compound, the Potency [3] was “inactive”, the Potency [7] was 12.3 µM (active) and the Potency [4] was “inactive”. The Potency [5] was “inactive”.

For `COCCOCCO`, the Potency [8] was “inactive”, the activity change, positive = activation [9, 11] was 18.2% (active) and the Potency [3] was “inactive”. For the same compound, the Potency [7] was “inactive”, the Potency [4] was “inactive” and the Potency [5] was “inactive”.

For `OC(c1ccc(Cl)cc1)(c1ccc(Cl)cc1)c1cccnc1`, the Potency [2] was “inactive”, the Potency [8] was 48.6 µM (active) and the activity change, positive = activation [9, 11] was -55.6% (inactive). For the same compound, the Potency [4] was “inactive”.

For `C/C=C/C=O`, the Potency [2] was “inactive”, the outcome [10] was “inactive” and the Potency [6] was “inactive”. For the same compound, the Potency [3] was “inactive”, the Potency [7] was “inactive” and the Potency [4] was “inactive”.

With `CCCCN(N=O)C(=N)N[N+](=O)[O-]` the Potency [2] was 103 µM (active), the Potency [6] was “inactive” and the Potency [4] was “inactive”. For the same compound, the Potency [5] was “inactive”.

In the case of `COC(=O)C(Br)CBr` (stereo not given), the Potency [2] is reported as “inactive”, the Potency [6] is reported as “inactive” and the Potency [8] is reported as “inactive”. For the same compound, the activity change, positive = activation [9, 11] was -11.9% (inactive), the Potency [7] was “inactive” and the Potency [4] was “inactive”. The Potency [5] was “inactive”.

With `COP(=S)(Oc1cc(Cl)c(Br)cc1Cl)c1ccccc1` (stereo not given) the Potency [2] was “inactive”, the outcome [10] was “inactive” and the activity change, positive = activation [9, 11] was -31.4% (inactive). The Potency [3] was “inactive”, the Potency [4] was “inactive” and the Potency [5] was “inactive”.

In the case of `ClCc1ccccc1`, the Potency [2] is reported as “inactive”, the outcome [10] is reported as “inactive” and the Potency [6] is reported as “inactive”. For the same compound, the Potency [3] was “inactive”, the Potency [7] was “inactive” and the Potency [4] was “inactive”. For the same compound, the Potency [5] was “inactive”.

With `O=C(CCl)c1ccc(Cl)cc1Cl` the outcome [10] was “inactive”, the Potency [8] was “inactive” and the activity change, positive = activation ([9]; at 42.5 µM (top of the series)) was -19% (inactive). The activity change, positive = activation ([9]; at 92.4 µM (top of the series)) was -9.77% (inactive), the Potency [7] was 3.01 µM (active) and the Potency [4] was “inactive”. The Potency [5] was “inactive and 16.9 µM (active)”.

With `CC1(C)CCC(Cc2ccc(Cl)cc2)C1(O)Cn1cncn1` (stereo not given) the Potency [2] was “inactive”, the Potency [6] was 101 µM (active) and the Potency [8] was 30.6 µM (active). For the same compound, the activity change, positive = activation [9, 11] was -53.4% (inactive), the Potency [3] was “inactive” and the Potency [7] was 24.5 µM (active). For the same compound, the Potency [4] was “inactive” and the Potency [5] was “inactive”.

In the case of `COc1nn(CSP(=S)(OC)OC)c(=O)s1`, the outcome [10] is reported as “inactive”, the Potency [7] is reported as “inactive” and the Potency [4] is reported as “inactive”. The Potency [5] was “inactive”.

For `Oc1ccc(Cl)c(Cl)c1Cl`, the Potency [2] was “inactive”, the Potency [4] was “inactive” and the Potency [5] was “inactive”.

For `CO[C@@H]1[C@H](OC(=O)NC(=O)CCl)CC[C@]2(CO2)[C@H]1[C@@]1(C)O[C@@H]1CC=C(C)C`, the activation (H2AX phosphorylation) [2] was 1.5% [at 31.6 µM] (inactive), the activation [10] was -0.119% [at 15.8 µM] (inactive) and the activity change, negative = cytotoxicity [6] was 2.72% [at 31.6 µM] (inactive). For the same compound, the activity, negative = inhibition [8] was -8.28% [at 19 µM] (inactive), the activity change, positive = activation [9, 11] was -4.67% [at 19 µM] (inactive) and the activity change, negative = cytotoxicity [3] was 0.578% [at 15.8 µM] (inactive). The activity change, negative = cytotoxic [7] was 8.14% [at 15.8 µM] (inactive), the cytotoxicity [4] was -3.97% [at 15.8 µM] (inactive) and the activity change, negative = cytotoxic [5] was 0.252% [at 15.8 µM] (inactive).
